Measurements: paper PMC5540273 (PLoS ONE, 2017)
Like-named read-outs stand apart in the source and are kept apart here.

Tests used:
[1] = system: FYN; conditions: concentration: 1 μM, replicates: in singlicate; n = 1
[2] = system: GAK; conditions: concentration: 1 μM, replicates: in singlicate; n = 1
[3] = system: T1, GCN2(Kin.Dom.2,S808G); conditions: concentration: 1 μM, replicates: in singlicate; n = 1
T1 construct: gene EIF2AK4

[4] = system: GRK1; conditions: concentration: 1 μM, replicates: in singlicate; n = 1
[5] = system: T2, GRK2; conditions: concentration: 1 μM, replicates: in singlicate; n = 1
T2 construct: gene ADRBK1

[6] = system: T3, GRK3; conditions: concentration: 1 μM, replicates: in singlicate; n = 1
T3 construct: gene ADRBK2

[7] = system: GRK4; conditions: concentration: 1 μM, replicates: in singlicate; n = 1
[8] = system: GRK7; conditions: concentration: 1 μM, replicates: in singlicate; n = 1
[9] = system: GSK3A; conditions: concentration: 1 μM, replicates: in singlicate; n = 1
[10] = system: GSK3B; conditions: n = 1
[11] = concentration: 1 μM, replicates: in singlicate
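Also: KINOMEscan kinase panel screen.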

## Cc1ccc(NC(=O)c2cccc(N3CCCCC3)c2)cc1-c1ccc(C(=O)NCC2CC2)cc1 [GSK1917008]
[1]
  %Inh: 15%
[2]
  %Inh: 11%
[3]
  %Inh: 15%
[4]
  %Inh: 3%
[5]
  %Inh: 6%
[6]
  %Inh: 27%
[7]
  %Inh: 10%
[8]
  %Inh: 0%
[9]
  %Inh: 27%
[10]; [11]
  %Inh: 10%

## CCOc1nccc(-c2c(-c3ccc(F)cc3)ncn2C2CCNCC2)n1 [SB-249175]
[1]
  %Inh: 6%
[2]
  %Inh: 8%
[3]
  %Inh: 40%
[4]
  %Inh: 11%
[5]
  %Inh: 3%
[6]
  %Inh: 0%
[7]
  %Inh: 15%
[8]
  %Inh: 14%
[9]
  %Inh: 0%
[10]; [11]
  %Inh: 49%

## COc1cccc(CC(=O)N2CCc3cc(-c4cn(C)c5ncnc(N)c45)ccc32)c1 [GSK2608899]
[1]
  %Inh: 9%
[2]
  %Inh: 31%
[3]
  %Inh: 70%
[4]
  %Inh: 0%
[5]
  %Inh: 0%
[6]
  %Inh: 0%
[7]
  %Inh: 9%
[8]
  %Inh: 0%
[9]
  %Inh: 0%
[10]; [11]
  %Inh: 15%

## Cl.Cl.NCC(NC(=O)c1cc(-c2cccnc2)c(-c2ccnc3[nH]ccc23)s1)c1ccccc1 (stereo not drawn) [GSK1323434]
[1]
  %Inh: 6%
[2]
  %Inh: 88%
[3]
  %Inh: 0%
[4]
  %Inh: 0%
[5]
  %Inh: 8%
[6]
  %Inh: 39%
[7]
  %Inh: 4%
[8]
  %Inh: 21%
[9]
  %Inh: 34%
[10]; [11]
  %Inh: 22%

## Cn1cc(-c2ccc3c(c2)CCN3C(=O)Cc2cc(F)cc(F)c2F)c2c(N)ncnc21 [GSK2634140]
[1]
  %Inh: 0%
[2]
  %Inh: 17%
[3]
  %Inh: 40%
[4]
  %Inh: 11%
[5]
  %Inh: 0%
[6]
  %Inh: 0%
[7]
  %Inh: 0%
[8]
  %Inh: 0%
[9]
  %Inh: 0%
[10]; [11]
  %Inh: 1%

## CN(C)CCOc1ccc(-c2cc(-c3ccc(Cl)c(O)c3)c(-c3ccncc3)[nH]2)cc1.Cl.Cl [SB-684387]
[1]
  %Inh: 78%
[2]
  %Inh: 42%
[3]
  %Inh: 0%
[4]
  %Inh: 43%
[5]
  %Inh: 0%
[6]
  %Inh: 21%
[7]
  %Inh: 0%
[8]
  %Inh: 17%
[9]
  %Inh: 41%
[10]; [11]
  %Inh: 10%

## CN(c1ccc(F)c(NC(=O)c2cccc(OC(C)(C)C#N)c2Cl)c1)c1ccc2nc(NC(=O)C3CC3)sc2n1
[1]
  %Inh: 79%
[2]
  %Inh: 0%
[3]
  %Inh: 0%
[4]
  %Inh: 0%
[5]
  %Inh: 0%
[6]
  %Inh: 6%
[7]
  %Inh: 4%
[8]
  %Inh: 21%
[9]
  %Inh: 4%
[10]; [11]
  %Inh: 0%

## COc1ccc(C2=C(Nc3cccc(O)c3)C(=O)NC2=O)cc1 [SB-390766]
[1]
  %Inh: 34%
[2]
  %Inh: 0%
[3]
  %Inh: 61%
[4]
  %Inh: 0%
[5]
  %Inh: 0%
[6]
  %Inh: 33%
[7]
  %Inh: 0%
[8]
  %Inh: 0%
[9]
  %Inh: 41%
[10]; 1 µM
  %Inh: 35%

## N#CC1(c2cccc(C(=O)Nc3cccc(Oc4ccc5nc(NC(=O)C6CC6)sc5n4)c3)c2)CC1
[1]
  %Inh: 92%
[2]
  %Inh: 0%
[3]
  %Inh: 0%
[4]
  %Inh: 12%
[5]
  %Inh: 0%
[6]
  %Inh: 0%
[7]
  %Inh: 0%
[8]
  %Inh: 0%
[9]
  %Inh: 24%
[10]; [11]
  %Inh: 0%
